Compound activity as filed in PubChem BioAssay.
697 NFkB inh = inhibitors of the PMA/ionomycin-induced NF-kB reporter in 697 B cells; 697 B-cell NF-kB luciferase reporter, 16 h; inhibition, % at 4 µM; 0.33% of 330,000 active; AID 435022; in the data active means inhibition above about 35%
Beta cell apopt = beta cell apoptosis inhibition | INS-1E cytokine-induced death, ATP luminescence, 48 h; percent of positive-control rescue, neutral wells zero | protection from apoptosis, % (test concentration not listed) | 0.8% of 300,000 active;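 active means Every replicate reaches about 75%, or at least half do and their mean reaches it too, limit read from the data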;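 further: 0% = cytokine-treated negative control wells and 100% = positive control rescue; higher means more ATP so stronger rescue from cytokine killing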
Jurkat NFkB inh = lowers PMA/ionomycin-induced NF-kB signal in Jurkat cells. PMA/ionomycin-induced NF-kB luciferase reporter, luminescence. inhibition, % at 4 µM. 0.53% of 330,000 active. AID 435003; in the data active means inhibition above about 50%
Gli-Sufu antag = antagonists of Gli-Sufu signaling; Sufu-KO-LIGHT fibroblasts, Gli luciferase reporter luminescence; 0.74% of 340,000 active; inhibition, % at 5 µM;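 active means inhibition above about 55%, limit read from the data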;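 further: 0% = DMSO-treated cells and 100% = wells with medium but no cells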
The depositor's hits bear a star; · = no result given. Most compounds without a hit are left out; they make up all but 1.8% or so of the library.

SMILES | 697 NFkB inh | Beta cell apopt | Jurkat NFkB inh | Gli-Sufu antag
COc1ccc(-c2sc3ccccc3c2-c2ccc(OCCN3CCCCC3)cc2)cc1 | -1 | 103* | 6 | 6
O=C(N/N=C/c1c[nH]c2ccccc12)c1ccn[nH]1 | -24 | 0 | -20 | -16
Cc1ccccc1NC(=S)N1CCN(Cc2ccc3c(c2)OCO3)CC1 | 0 | -7 | 0 | -3
CCc1ccc(C(=O)CSC2=C(C#N)C(c3ccco3)C(C(C)=O)=C(C)N2)cc1 (configuration not stated) | -26 | 110* | -11 | ·
Cn1c(CSCc2ccccc2Cl)n[nH]c1=S | 8 | -3 | 16 | 1
COC1=C(C)C(=O)C2=C(C1=O)C1C3CC4=C(C(=O)C(OC)=C(C)C4=O)C(CNC(=O)C(C)=O)N3C(C#N)C(C2)N1C (configuration not stated) | · | · | · | 81*
CC(=O)N1CCN(c2nc(C)nc3sc4c(c23)CCC(C)C4)CC1 (configuration not stated) | -1 | 5 | 10 | 3
O=C1C=C(Nc2ccc(O)cc2)C(=O)c2ccccc21 | -52 | 100* | 6 | -1
CCC(=O)NC(c1cc(Cl)c2cccnc2c1O)C1CC1 (configuration not stated) | -5 | 103* | 14 | 42
CC1CCCC(NC(=O)COC(=O)c2cccc(S(=O)(=O)N3CCCCC3)c2)C1C (configuration not stated) | 20 | -1 | 13 | 1
Cc1ccc(C(=O)COC(=O)c2cn(-c3ccccc3)nc2-c2ccccc2)cc1[N+](=O)[O-] | -5 | 99* | 17 | 0
CCCCCc1cc(OC)cc2c1C(=O)OC(C)(C)O2 | -13 | · | · | -9
C#CCOCCOCCOCCNc1nc(N2CCN(C(=O)CCCCCCCCCCNC(=O)Cn3cc(C[C@@H](C)O)nn3)CC2)nc(N2CCN(C(=O)CCCCCCCCCCNC(=O)[C@@H]([C@H](C)CC)n3cc(CCCCCN)nn3)CC2)n1 | -21 | 84* | 48 | -11
CCOc1ccc(C2CC(=O)c3c([nH]c(C(=O)OC)c3C)C2)cc1OC (configuration not stated) | 16 | 4 | -6 | 9
COc1ccc2c(c1)c(/C=N/Nc1nc3ccccc3[nH]1)c(C)n2C | -10 | 117* | 15 | 12
COc1ccc(-c2ccc([C@H]3[C@H]4C=CC[C@@H](C)[C@@H]4C(=O)N3Cc3ccccc3)c(F)c2)cc1 | 10 | 69 | 15 | -12
OCCNCC(O)Cn1c2ccccc2c2ccccc21 (configuration not stated) | 12 | 3 | 4 | -10
O=C(N/N=C/c1cc(Br)ccc1OC(=O)c1ccc(Br)cc1)c1ccncc1 | 7 | 92* | 18 | 21
C[C@H](CO)N1C[C@H](C)[C@@H](CN(C)CC2CCCCC2)Oc2c(NS(=O)(=O)c3ccccc3)cccc2C1=O | -5 | -2 | -15 | 2
Cn1nnnc1N=N/C(=N/Nc1ccccc1)c1ccccc1 | -40 | 126* | 38 | -1
CC(=O)Nc1ccc(S(=O)(=O)NC2=C(N3CCN(c4ccc(F)cc4)CC3)C(=O)c3ccccc3C2=O)cc1 | -34 | 85* | -2 | 3
CCOC(=O)c1c(NC(=O)/C=C/C(=O)O)sc(C)c1-c1ccc(C(C)(C)C)cc1 | 32 | 79* | -2 | 3
O=C(Nc1ccc(Cl)c(Cl)c1)N1CCSC1c1ccco1 (configuration not stated) | -22 | 103* | 1 | 16
CCOC(=O)C1=CN(Cc2ccco2)S(=O)(=O)N(C)C1c1cccc(OC)c1 (configuration not stated) | 3 | · | · | 3
COC(=O)[C@H]1C[C@@H]1[C@H](N)c1ccccc1 | -39 | · | -23 | 7
SMILES | 697 NFkB inh | Beta cell apopt | Jurkat NFkB inh | Gli-Sufu antag
O=C1C(Cl)=C(NCCN2CCCCC2)C(=O)c2ccccc21 | -14 | 112* | -9 | 21
Cc1ccc(N=Nc2c(O)ccc3n[nH]nc23)cc1 | · | 99* | · | -6
O/N=C/c1cccc[n+]1CCCCCC[n+]1ccccc1/C=N/O | -3 | -3 | 2 | -14
CC(C)c1ccc(-n2c(-c3ccccc3)c[n+]3c2CCc2ccccc2-3)cc1 | · | · | · | 85*
CCC(=O)Nc1ccc(Cl)c(NC(=O)c2ccc(Br)o2)c1 | 14 | -4 | 15 | 7
CC(=O)Oc1c(C)cc(Cl)cc1C(=O)Nc1ccc([N+](=O)[O-])cc1Cl | -127 | 106* | -28 | 73*
CN(C(=O)COC(=O)c1ccc(S(=O)(=O)N2CCCC2)cc1)c1ccccc1 | 6 | -14 | 2 | 2
CN(C)c1ccc(/C=C/c2ccc3ccccc3n2)cc1 | · | 76* | · | 28
CCOC(=O)C(C(C)=O)c1c(Br)c(O)c(O)c2c(C(=O)c3ccc(C)cc3)coc12 (configuration not stated) | 19 | 95* | 25 | 50
S=C(NCc1ccccn1)NN=Cc1ccccn1 | · | · | · | 74*
CCN(CC)S(=O)(=O)c1cccc(-c2nn(-c3ccccc3)cc2/C=C(\C#N)C(=O)NCc2ccco2)c1 | -1 | 2 | -11 | 23
O=C(O)c1ccc(NCc2cccnc2)c([N+](=O)[O-])c1 | -12 | -1 | -11 | -14
O=C(O)c1ccc(N/N=C/c2ccc(OC(=O)c3cccc(Cl)c3)cc2)cc1 | 34 | 0 | 44 | 61*
O=C(O)CSc1nc2ccccc2o1 | -12 | -9 | -12 | 5
CN1/C(=C\C(=O)COC(=O)c2ccc(O)cc2)C(C)(C)c2ccccc21 | -18 | 16 | -6 | 10
CN(C)c1ccc(NC(=O)CSc2nc3ccccc3c(=O)n2C2CCCCC2)cc1 | -65 | 10 | -46 | 1
CCN1C/C(=C/c2cccc([N+](=O)[O-])c2)C(=O)/C(=C/c2cccc([N+](=O)[O-])c2)C1 | · | 98* | · | 58*
Cc1cc(=O)oc2c3c(cc(OCC(=O)NCC(=O)O)c12)OC(C)(C)CC3 | 4 | -7 | -15 | 2
Cc1ccc(S(=O)(=O)O/N=C2\CCCc3ccccc32)cc1 | -2 | -7 | -12 | 36
COc1ccc(C(=O)OC(C)C(=O)NC(C)CCc2ccccc2)cc1[N+](=O)[O-] (configuration not stated) | 13 | -6 | -9 | -2
CCOC(=O)c1[nH]c(C)c(C(=O)Nc2ccc(F)cc2)c1C | 14 | -2 | -7 | -14
CCOc1ccc(CCNC(=O)CN2CCN(Cc3ccccc3F)C2=O)cc1OCC | -20 | -3 | 11 | -5
Cn1c(=O)[nH]c(=O)c2c1nc(N1CCOCC1)n2CCN1CCOCC1 | 19 | -10 | -20 | -2
O=C(c1ccco1)N1CCN(C(=O)C2CCN(S(=O)(=O)c3cccc4nsnc34)CC2)CC1 | 12 | -4 | -3 | 0
COc1ccc(C)cc1N=Nc1ccc(O)c2ncccc12 | · | · | · | -4
SMILES | 697 NFkB inh | Beta cell apopt | Jurkat NFkB inh | Gli-Sufu antag
CCOC(=O)c1c(C)[nH]c(C(=O)OCC(=O)NC(C)(C)C)c1C | -4 | 86* | 10 | -5
CN1c2ccccc2N(C)C1(C)c1ccccc1 | · | 131* | · | 61*
Cc1ccccc1-c1cc(C(=O)Nc2sc(C)c(C)c2C(N)=O)c2ccccc2n1 | 0 | 93* | 1 | 9
O=C(CN1CCOCC1)N/N=C/c1c(O)ccc2ccccc12 | 12 | 84* | 8 | 8
COc1cc(OC)c(NC2=CC(=O)C(=O)c3ccccc32)cc1Cl | -23 | 120* | 32 | 3
O=C(Nc1cccc(C(=O)Nc2cccc(Br)c2)c1)c1ccccc1 | -38 | 15 | -27 | 3
CCOC(=O)N1CCN(C(=O)c2csc3c2CCCCC3)CC1 | -1 | · | 8 | 6
Cc1ccc(S(=O)(=O)N(C)C)cc1NC(=S)N1CCN(Cc2ccc3c(c2)OCO3)CC1 | -26 | · | 20 | 55*
